FLuc counter: counter-screen for miR-21 project: firefly luciferase inhibitors or activators. P08659. purified FLuc, Km substrates, luminescence inhibition. Potency, µM (titrated, usually from 57.5 µM), for the others: at the top dose activity change, negative = inhibition, usual class: inhibitors. actives 6.9% (n = 360,000);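 further: plate controls were vehicle for no effect and reference inhibitor for full effect; nearly all actives have a fitted effect of over 55% in size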
Target sequence (P08659 whole entry, looked up): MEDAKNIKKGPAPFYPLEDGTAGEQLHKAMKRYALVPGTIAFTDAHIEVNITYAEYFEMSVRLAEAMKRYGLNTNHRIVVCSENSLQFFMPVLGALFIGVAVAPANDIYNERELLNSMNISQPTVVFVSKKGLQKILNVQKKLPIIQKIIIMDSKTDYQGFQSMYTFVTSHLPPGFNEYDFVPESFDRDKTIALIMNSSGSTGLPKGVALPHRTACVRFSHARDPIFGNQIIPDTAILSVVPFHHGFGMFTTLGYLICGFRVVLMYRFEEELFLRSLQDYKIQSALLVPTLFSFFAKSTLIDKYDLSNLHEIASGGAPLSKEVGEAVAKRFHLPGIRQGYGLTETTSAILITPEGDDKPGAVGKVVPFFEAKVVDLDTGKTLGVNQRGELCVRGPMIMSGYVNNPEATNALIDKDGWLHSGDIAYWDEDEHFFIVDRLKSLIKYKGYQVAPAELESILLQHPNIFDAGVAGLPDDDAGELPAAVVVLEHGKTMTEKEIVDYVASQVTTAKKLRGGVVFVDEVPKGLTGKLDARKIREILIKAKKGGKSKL
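Biochemical qHTS of compounds, final roughly 60 µM downward over six points, against 10 nM purified firefly luciferase using Km concentrations of substrates (10 uM D-luciferin, 10 uM ATP) in Tris acetate pH 7.5 buffer; luminescence output.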
ELG1 genotoxic: induces genotoxicity in HEK293T cells with luciferase-tagged ELG1; HEK293T ELG1-luciferase reporter, luminescence, 16 h; Potency, µM (doses to about 46 µM), without a hit: at the highest dose activity change, positive = activation, most hits filed as activators; actives 1.3% (n = 330,000); AID 504466; further: % of control where 0% means no effect; nearly all actives have a fitted effect of over 60% in size
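Step 1: seed 2,000 HEK293T ELG1-luciferase cells per well. Step 2: add compound or DMSO, incubate 16 hr at 37 °C. Step 3: ONE-Glo, 30 min at room temperature, read luminescence.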
ELG1 DNA repair: blocks ELG1-dependent DNA repair in HEK293T cells | Potency, µM (titrated, usually from 46.1 µM), for the others: at the highest dose activity change, negative = inhibition, hits mostly inhibitors | actives 2.3% (n = 330,000) | HEK293T ELG1-luciferase reporter, luminescence, 16 h; DNA damage induced by 5-fluorouridine | AID 504467; further: on the % scale 0 is the no-effect control and ±100 the full control effect; nearly all actives have a fitted effect of over 55% in size
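Luminescence from the luciferase reporter, measured 30 min after ONE-Glo reagent at room temperature, was the read-out. Beforehand, 2,000 cells per well were exposed for 16 hr at 37 °C to 5-fluorouridine together with compound or vehicle.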
SMN2 splice up: increases expression of the SMN2 splice variant; HEK293 SMN2-luciferase splicing reporter, luminescence, 30-36 h; Potency, µM (top dose mostly 46.1 µM), inactives show at the highest dose activity change, positive = activation, most hits filed as activators; actives 2.8% (n = 210,000); AID 1458; further: % of control where 0% means no effect; nearly all actives have a fitted effect of over 55% in size
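HEK293 cells carry an SMN2 […]–luciferase reporter in which exon 7 inclusion puts luciferase in frame. Cells were plated 10-12 h before compound addition, then incubated 30-36 h at 37C. ONE-Glo luminescence was read; sodium butyrate at 4.5 mM final served as control.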
NPC1 promoter act: NPC1 promoter activation; Huh7 NPC1 promoter luciferase reporter, 24 h; Potency, µM (doses to about 9.22 µM), for the others: at the top dose activation, most hits filed as activators; actives 2.4% (n = 320,000); further: % of control where 0% means no effect; nearly all actives have a fitted effect of over 60% in size
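Luminescence read-out of NPC1 promoter-driven luciferase in stably transfected Huh7 cells; compounds delivered in DMSO and left 24 h at 37C, 5% CO2, qHTS titration format.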
Rab9 promoter act: activates the Rab9 promoter; Huh7 Rab9 promoter-luciferase reporter, luminescence, 24 h; Potency, µM (series often up to 9.22 µM), without a hit: top-dose activation, negative = inhibition, most hits filed as activators; actives 2.8% (n = 320,000); further: % of control where 0% means no effect; nearly all actives have a fitted effect of over 60% in size
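Stable Rab9-luc Huh7, 1500 cells/well, 2 h settle; cmpd in DMSO, 24 h, 37 °C/5% CO2; luciferase reagent 10 min RT; luminescence.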
* hit, by the source's call; [ ] = dose if it differs, or a comment. Most compounds without a hit are left out; they make up all but 9.3% or so of the library. The call rests on the fitted dose curve; in most records, active means well fitted curve in the direction sought with a large enough effect; inconclusive means small, poorly fitted or top-dose-only effect, or another doubt; inactive means no such curve, though single readings can be large; an effect the other way counts as inactive or inconclusive. Potency means the concentration at half of the fitted maximal effect.

Screening Cc1cc(SCC(=O)N/N=C/c2ccc(O)c(O)c2O)c(C)cc1Br returned FLuc counter -18%, ELG1 genotoxic 10%, ELG1 DNA repair 3%, SMN2 splice up 3%, NPC1 promoter act -11% and Rab9 promoter act -28%.
For O=C(Nc1ccc2c(c1)CCC2)c1ncoc1-c1ccccc1F the results were FLuc counter 8.5µM*, ELG1 genotoxic 12%, ELG1 DNA repair inconclusive, NPC1 promoter act 15% and Rab9 promoter act 3%.
For COc1cccc(C(=O)Nc2nc(-c3nnn(-c4cccc(Cl)c4C)c3C)ns2)c1 the results were FLuc counter 12µM*.
Screening CC(=O)Nc1ccc(-c2csc(N/N=C\c3ccncc3)n2)cc1 returned FLuc counter 7.6µM*, ELG1 genotoxic -6%, ELG1 DNA repair inconclusive, NPC1 promoter act 18% and Rab9 promoter act 15%.
For CCCn1cnc2cc(NCc3ccc(OC)cc3OC)ccc21 the results were FLuc counter inconclusive and SMN2 splice up -15%.
`COc1cc(C=O)ccc1OCCSc1ccc(C)cc1` gave FLuc counter inconclusive, ELG1 genotoxic 16µM*, ELG1 DNA repair inconclusive, SMN2 splice up 14%, NPC1 promoter act 12% and Rab9 promoter act 8%.
Cc1ccc(Cl)cc1NC(=O)C1CCCN1S(=O)(=O)c1ccc(-c2ccc(=O)[nH]n2)s1 (centres undefined) was read as FLuc counter 0%, ELG1 genotoxic -3%, ELG1 DNA repair -26%, NPC1 promoter act -8% and Rab9 promoter act 7%.
For COC(=O)c1ccc(COc2cccc3c2CCN(Cc2ccccc2)C3=O)o1 the results were FLuc counter -5%, ELG1 genotoxic 1%, ELG1 DNA repair 23µM*, SMN2 splice up -43%, NPC1 promoter act -5% and Rab9 promoter act -9%.
C/C(=N\N1C(=O)c2ccccc2NC1c1ccccc1)c1ccccc1O (centres undefined) was read as FLuc counter 3%, ELG1 genotoxic 4.6µM*, ELG1 DNA repair inconclusive, SMN2 splice up 2.8µM*, NPC1 promoter act inconclusive and Rab9 promoter act 0.63µM*.
For NS(=O)(=O)c1ccc(NC(=O)c2ccccc2Cl)cc1 the results were FLuc counter -1%, ELG1 genotoxic -1%, ELG1 DNA repair 0%, SMN2 splice up -2%, NPC1 promoter act -2% and Rab9 promoter act -1%.
`C=CCn1c(=NC(=O)c2cccc(N3C(=O)CCC3=O)c2)sc2cccc(OC)c21` gave FLuc counter inconclusive, ELG1 genotoxic -8%, ELG1 DNA repair inconclusive, NPC1 promoter act 1% and Rab9 promoter act -3%.
Screening COc1ccc(NC(=O)Nc2ccc(F)c(Cl)c2)cc1 returned FLuc counter inconclusive, ELG1 genotoxic 4%, ELG1 DNA repair inconclusive, SMN2 splice up 14µM*, NPC1 promoter act 3.5µM* and Rab9 promoter act 2.8µM*.
`COc1c(/C=N/Nc2nc(N3CCCCC3)nc(N3CCCCC3)n2)cccc1[N+](=O)[O-]` gave FLuc counter 3%, ELG1 genotoxic -8%, ELG1 DNA repair -2%, SMN2 splice up inconclusive, NPC1 promoter act -1% and Rab9 promoter act 0%.
`Cc1cccc(C)c1NC(=O)CNC(=O)C(C)NC(C)c1ccccc1Br` (centres undefined) gave FLuc counter 6%, ELG1 genotoxic 6%, ELG1 DNA repair 6%, NPC1 promoter act -3% and Rab9 promoter act 1%.
For C=C(C)Cn1c(=O)c2c(nc3n2CCN3c2ccc(CC)cc2)n(C)c1=O the results were FLuc counter -4%.
COc1cccc(NC(=O)c2oc3ccccc3c2NC(=O)c2ccccc2C)c1 was read as FLuc counter -9% and SMN2 splice up -13%.
For CC(=O)c1ccc(NC(=O)CN2C(=O)CCc3ccccc32)cc1 the results were FLuc counter 6µM*.
COc1cnc(-c2ccccn2)nc1Sc1ccc(F)cc1 was read as FLuc counter 1%, ELG1 genotoxic -8%, ELG1 DNA repair 21µM*, SMN2 splice up -93%, NPC1 promoter act -6% and Rab9 promoter act 0%.
Screening CCC(C)c1ccc(NC(=O)N2CCOCC2)cc1 (centres undefined) returned FLuc counter 15µM*, ELG1 genotoxic inconclusive, ELG1 DNA repair inconclusive, NPC1 promoter act 2.5µM* and Rab9 promoter act 2.5µM*.
For COc1ccc2c(c1)O[C@H](c1ccc3c(c1)OCO3)[C@@H](OC(=O)NCCc1ccc(OC)c(OC)c1)C2=O the results were SMN2 splice up -8%.
For Nc1nc(N)nc(-c2cccc(Cl)c2Cl)n1 the results were FLuc counter -1%, ELG1 genotoxic 7%, ELG1 DNA repair inconclusive, NPC1 promoter act 0% and Rab9 promoter act 16%.
NC(=S)N/N=C\c1c[nH]c2ccccc12 was read as SMN2 splice up -8%[9.22 µM].
`CCc1ccc2nc(NC(=O)CN3C(=O)NC4(CCCC4)C3=O)sc2c1` gave ELG1 genotoxic 0% and ELG1 DNA repair inconclusive.
For O=C(NC1CC1)C1CC(=O)N(c2cccc(Cl)c2)C1 (centres undefined) the results were FLuc counter 3%, ELG1 genotoxic 14%, ELG1 DNA repair 8%, NPC1 promoter act 1% and Rab9 promoter act -2%.
Screening COc1ccccc1N1CCN(C(=O)c2cc3c(C)nc4ccccc4c3o2)CC1 returned FLuc counter 1%, ELG1 genotoxic -20%, ELG1 DNA repair 13µM*, NPC1 promoter act -6% and Rab9 promoter act -7%.
Screening COc1ccc(OC)c(/C(C)=N/Nc2ccc(C(=O)O)cc2)c1 returned FLuc counter -2%, ELG1 genotoxic inconclusive, ELG1 DNA repair inconclusive, NPC1 promoter act 3% and Rab9 promoter act 14%.
Cc1cc(C(=O)CSc2ccc(F)cc2)cc(C)c1OC(=S)N(C)C was read as FLuc counter 0.67µM*, ELG1 genotoxic 1µM*, ELG1 DNA repair inconclusive, SMN2 splice up -51%, NPC1 promoter act inconclusive and Rab9 promoter act inconclusive.
